{
  "source": "paper PMC8384837",
  "about": "“Expanding the binding specificity for RNA recognition by a PUF domain”",
  "assay_in_all_cases": "yeast three-hybrid, YBZ-1, SC-Leu-His + 0.5 mM 3-AT, 4 days",
  "details_in_all_cases": "tags: N-Gal4 AD-HA kept; label: inside an RPR1-promoter hybrid RNA with tandem MS2 sites; ssRNA",
  "key": {"[1]": {"target": "PUM1 PUF domain R5-PRL (Homo sapiens, UniProt Q14671 828-1176, C1007P;Q1011L)", "summary_of_the_method": "(§1)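 The interaction score is the logarithmic change in variant frequency from input to selection. It uses log2, with a pseudocount of 1 for absent variants, and frequencies came from PCR-amplified, Illumina-sequenced repeat regions. The libraries were Pumilio-1 PUF domains randomized at the three base-contacting residues per repeat, co-expressed with matching RNA elements in strain YBZ-1 (LexA–MS2 coat fusion, HIS3 reporter). Plating lasted four days on SC-Leu (input) or SC-Leu-His + 0.5 mM 3-AT (selection).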"}, "[2]": {"target": "PUM1 PUF domain R5-RKT (Homo sapiens, UniProt Q14671 828-1176, C1007R;R1008K;Q1011T)", "summary_of_the_method": "as §1"}, "[3]": {"target": "PUM1 PUF domain R5-RNC (Homo sapiens, UniProt Q14671 828-1176, C1007R;R1008N;Q1011C)", "summary_of_the_method": "as §1"}, "[4]": {"target": "PUM1 PUF domain R7-RRD (Homo sapiens, UniProt Q14671 828-1176, S1079R;N1080R;E1083D)", "summary_of_the_method": "as §1"}, "[5]": {"target": "PUM1 PUF domain R2-RRM (Homo sapiens, UniProt Q14671 828-1176, N899R;Y900R;Q903M)", "summary_of_the_method": "as §1"}, "[6]": {"target": "PUM1 PUF domain R2-DFE (Homo sapiens, UniProt Q14671 828-1176, N899D;Y900F;Q903E)", "summary_of_the_method": "as §1"}, "[7]": {"target": "PUM1 PUF domain R2-CYP (Homo sapiens, UniProt Q14671 828-1176, N899C;Q903P)", "summary_of_the_method": "as §1"}, "[8]": {"target": "PUM1 PUF domain R2-RRS (Homo sapiens, UniProt Q14671 828-1176, N899R;Y900R;Q903S)", "summary_of_the_method": "as §1"}, "[9]": {"target": "PUM1 PUF domain R1-RYT (Homo sapiens, UniProt Q14671 828-1176, S863R;R864Y;Q867T)", "summary_of_the_method": "as §1"}, "[10]": {"target": "PUM1 PUF domain R7-GTS (Homo sapiens, UniProt Q14671 828-1176, S1079G;N1080T;E1083S)", "summary_of_the_method": "as §1"}, "[11]": {"target": "PUM1 PUF domain R3-VCK (Homo sapiens, UniProt Q14671 828-1176, C935V;R936C;Q939K)", "summary_of_the_method": "as §1"}},
  "data": [
    {"sequence": "GGCUAGAACUAGUGGAUCCCCCGGCGCCCGGCGGCUCGAGCCCGGGUAAGUGUCAAUAGUCUGCAUGCCGCCGGGCGCCAUGCCUGCAGGUCGACUCUAGAAAACAUG", "values": [
      {"measurement": "binding signal", "setting": "[1]", "result": "0.34 log2 enrichment (interaction score)"},
      {"measurement": "binding signal", "setting": "[2]", "result": "2.84 log2 enrichment (interaction score)"},
      {"measurement": "binding signal", "setting": "[3]", "result": "3.93 log2 enrichment (interaction score)"}
    ]},
    {"sequence": "GGCUAGAACUAGUGGAUCCCCCGGCGCCCGGCGGCUCGAGCCCGGGUAAGUCUAAAUAGUCUGCAUGCCGCCGGGCGCCAUGCCUGCAGGUCGACUCUAGAAAACAUG", "values": [
      {"measurement": "binding signal", "setting": "[4]", "result": "2.84 log2 enrichment (interaction score)"}
    ]},
    {"sequence": "GGCUAGAACUAGUGGAUCCCCCGGCGCCCGGCGGCUCGAGCCCGGGUAAGUGUAAAGAGUCUGCAUGCCGCCGGGCGCCAUGCCUGCAGGUCGACUCUAGAAAACAUG", "values": [
      {"measurement": "binding signal", "setting": "[5]", "result": "2.71 log2 enrichment (interaction score)"},
      {"measurement": "binding signal", "setting": "[6]", "result": "7.89 log2 enrichment (interaction score)"},
      {"measurement": "binding signal", "setting": "[7]", "result": "2.3 log2 enrichment (interaction score)"},
      {"measurement": "binding signal", "setting": "[8]", "result": "2.87 log2 enrichment (interaction score)"}
    ]},
    {"sequence": "GGCUAGAACUAGUGGAUCCCCCGGCGCCCGGCGGCUCGAGCCCGGGUAAGUGUAAAUCGUCUGCAUGCCGCCGGGCGCCAUGCCUGCAGGUCGACUCUAGAAAACAUG", "values": [
      {"measurement": "binding signal", "setting": "[9]", "result": "5.12 log2 enrichment (interaction score)"}
    ]},
    {"sequence": "GGCUAGAACUAGUGGAUCCCCCGGCGCCCGGCGGCUCGAGCCCGGGUAAGUUUAAAUAGUCUGCAUGCCGCCGGGCGCCAUGCCUGCAGGUCGACUCUAGAAAACAUG", "values": [
      {"measurement": "binding signal", "setting": "[4]", "result": "4.81 log2 enrichment (interaction score)"},
      {"measurement": "binding signal", "setting": "[10]", "result": "2.61 log2 enrichment (interaction score)"}
    ]},
    {"sequence": "GGCUAGAACUAGUGGAUCCCCCGGCGCCCGGCGGCUCGAGCCCGGGUAAGUGUAAAUGGUCUGCAUGCCGCCGGGCGCCAUGCCUGCAGGUCGACUCUAGAAAACAUG", "values": [
      {"measurement": "binding signal", "setting": "[9]", "result": "0.45 log2 enrichment (interaction score)"}
    ]},
    {"sequence": "GGCUAGAACUAGUGGAUCCCCCGGCGCCCGGCGGCUCGAGCCCGGGUAAGUGUAAGUAGUCUGCAUGCCGCCGGGCGCCAUGCCUGCAGGUCGACUCUAGAAAACAUG", "values": [
      {"measurement": "binding signal", "setting": "[11]", "result": "1.58 log2 enrichment (interaction score)"}
    ]},
    {"sequence": "GGCUAGAACUAGUGGAUCCCCCGGCGCCCGGCGGCUCGAGCCCGGGUAAGUGUAAAAAGUCUGCAUGCCGCCGGGCGCCAUGCCUGCAGGUCGACUCUAGAAAACAUG", "values": [
      {"measurement": "binding signal", "setting": "[7]", "result": "5.81 log2 enrichment (interaction score)"},
      {"measurement": "binding signal", "setting": "[8]", "result": "1.22 log2 enrichment (interaction score)"}
    ]}
  ]
}
